# Source: PubChem BioAssay (NCATS)
# Values joined by “and” are separate entries in the source; they are usually repeats but may differ in a detail not shown here. Identical values can stand only once. Records with an inconclusive call do not appear. Active and inactive are the calls of the source. The call rests on the fitted dose curve; in most records, active means well fitted curve in the direction sought with a large enough effect; inconclusive means small, poorly fitted or top-dose-only effect, or another doubt; inactive means no such curve, though single readings can be large; an effect the other way counts as inactive or inconclusive.
# Key:
# [1] = Quantitative High-Throughput drug screen in 47 multiple myeloma cell lines against the NCATS MIPE library collection: Karpas620_DSMZ cell viability assay (AID 1918959); further: nearly all actives have a fitted effect of over 30% in size
# Outline: (§1)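 Inhibition of cell viability is measured here. Each line was plated at 500 cells per well, treated with MIPE 4.0 drugs, kept 48 hours at 37C, then assayed for ATP content by CellTiter-Glo luminescence.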
# [2] = Quantitative High-Throughput drug screen in 47 multiple myeloma cell lines against the NCATS MIPE library collection: JIM1_ECACC cell viability assay (AID 1918964)
# Outline: (§2)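 Myeloma cell lines, 500 cells per well, exposed to MIPE 4.0 library compounds for 48 h at 37C, 5% CO2. Viability from ATP by CellTiter-Glo luminescence; normalised to DMSO (100%) and media-only (0%) wells.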
# [3] = Quantitative High-Throughput drug screen in 47 multiple myeloma cell lines against the NCATS MIPE library collection: INA6_PLB cell viability assay (AID 1918965; further: nearly all actives have a fitted effect of over 55% in size)
# Outline: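 qHTS of the MIPE 4.0 collection: 500 myeloma cells/well, 48 h drug exposure at 37C in 5% CO2, then CellTiter-Glo for 5 min at room temperature before luminescence reading.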
# [4] = Quantitative High-Throughput drug screen in 47 multiple myeloma cell lines against the NCATS MIPE library collection: H1112_PLB cell viability assay (AID 1918967; further: nearly all actives have a fitted effect of over 30% in size)
# Outline: as §2
# [5] = Quantitative High-Throughput drug screen in 47 multiple myeloma cell lines against the NCATS MIPE library collection: KMM1_JCRB cell viability assay (AID 1918960); further: nearly all actives have a fitted effect of over 30% in size
# Outline: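 Luminescence from CellTiter-Glo, taken after 5 min at room temperature, reports cellular ATP as viability. Cells (500 per well) had been treated 48 h at 37 °C with MIPE 4.0 compounds, scaled between DMSO and medium-only controls.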
# [6] = Quantitative High-Throughput drug screen in 47 multiple myeloma cell lines against the NCATS MIPE library collection: KHM11_PLB cell viability assay (AID 1918962); further: nearly all actives have a fitted effect of over 35% in size
# Outline: as §1
# [7] = Quantitative High-Throughput drug screen in 47 multiple myeloma cell lines against the NCATS MIPE library collection: JIM3_ECACC cell viability assay (AID 1918963; further: nearly all actives have a fitted effect of over 35% in size)
# Outline: as §1
# [8] = Quantitative High-Throughput drug screen in 47 multiple myeloma cell lines against the NCATS MIPE library collection: JJN3_DSMZ cell viability assay (AID 1918966; further: nearly all actives have a fitted effect of over 50% in size)
# Outline: as §2
# Potency means the concentration at half of the fitted maximal effect.
compound,measurement,setting,value
OCCC#Cc1nc(-c2ccc(F)cc2)c(-c2ccncc2)n1CCCc1ccccc1,Potency,[1],20.9 µM (active)
same,Potency,[2],13.2 µM (active)
same,Potency,[3],26.4 µM (active)
same,Potency,[4],5.9 µM (active)
C[C@]12CC[C@H](O)CC1=CC[C@@H]1[C@H]2CC[C@]2(C)C(c3cccnc3)=CC[C@H]12,Potency,[1],inactive
same,Potency,[5],inactive
same,Potency,[4],inactive
COc1ccc(-c2c(-c3ccc(O)cc3O)n[nH]c2C)cc1,Potency,[1],42.9 µM (active)
same,Potency,[6],inactive
same,Potency,[3],38.2 µM (active)
COc1ccc2c3n(c(=NC(=O)c4cccnc4)nc2c1OC)CCN3,Potency,[1],7.43 µM (active)
same,Potency,[7],18.7 µM (active)
same,Potency,[3],23.5 µM (active)
same,Potency,[4],4.69 µM (active)
Fc1ccc(Cl)cc1-c1nc(Nc2ccncc2)c2nccnc2n1,Potency,[1],inactive
same,Potency,[3],16.6 µM (active)
same,Potency,[4],inactive
CCCCCCCc1ccc(CCc2cccc(O)c2C(=O)O)cc1,Potency,[1],inactive
same,Potency,[2],inactive
C#Cc1cccc(Nc2ncnc3cc(OCCOC)c(OCCOC)cc23)c1,Potency,[1],4.69 µM (active)
same,Potency,[6],3.32 µM (active)
same,Potency,[3],18.7 µM (active)
COc1ccc(CC2=NN3C([C@@H](CCc4ccccc4)[C@@H](C)O)=NC(C)C3C(=O)N2)cc1OC (stereo partly drawn),Potency,[1],inactive
same,Potency,[5],inactive
same,Potency,[4],inactive
CN[C@@H](C)C(=O)N[C@H]1CCCC[C@H]2CC[C@@H](C(=O)N[C@@H](c3ccccc3)c3cn(CCCCc4ccc(CCCCn5cc([C@@H](NC(=O)[C@@H]6CC[C@@H]7CCCC[C@H](NC(=O)[C@H](C)NC)C(=O)N76)c6ccccc6)nn5)cc4)nn3)N2C1=O,Potency,[1],14.8 µM (active)
same,Potency,[6],5.26 µM (active)
same,Potency,[3],8.33 µM (active)
CS(=O)(=O)Oc1ccc2c(NC(N)=O)c(C(=O)c3ccc(Cl)cc3Cl)oc2c1,Potency,[1],10.5 µM (active)
same,Potency,[3],5.26 µM (active)
same,Potency,[4],18.7 µM (active)
CCOc1cc(C(=O)Nc2ccc(Cl)c(-c3nc4ccccc4[nH]3)c2)cc(OCC)c1OCC,Potency,[1],13.2 µM (active)
same,Potency,[6],1.18 µM (active)
same,Potency,[3],11.8 µM (active)
N#CC[C@H](C1CCCC1)n1cc(-c2ncnc3[nH]ccc23)cn1,Potency,[1],5.26 µM (active)
same,Potency,[7],6.62 µM (active)
same,Potency,[3],0.372 µM (active)
same,Potency,[8],5.26 µM (active)
same,Potency,[4],inactive
NCCCC(N)(C(=O)O)C(F)F (stereo not drawn),Potency,[1],inactive
same,Potency,[6],inactive
same,Potency,[7],13.2 µM (active)
Cn1cc(-c2ccc3nnc(C(F)(F)c4ccc5ncccc5c4)n3n2)cn1,Potency,[1],inactive
same,Potency,[6],4.69 µM (active)
same,Potency,[7],inactive
OC(CN1CCC(Cc2ccc(F)cc2)CC1)c1ccc(Cl)cc1 (stereo not drawn),Potency,[1],inactive
same,Potency,[5],inactive
same,Potency,[4],inactive
NC(=O)C1CCCc2c1[nH]c1ccc(Cl)cc21 (stereo not drawn),Potency,[1],18.7 µM (active)
same,Potency,[6],14.8 µM (active)
same,Potency,[4],inactive
CNC(=O)c1ccc(C)c(-n2c(C)cc(OCc3ccc(F)cc3F)c(Br)c2=O)c1,Potency,[5],4.69 µM (active)
same,Potency,[7],16.6 µM (active)
same,Potency,[2],23.5 µM (active)
same,Potency,[3],16.6 µM (active)
same,Potency,[4],7.43 µM (active)
Cn1cnc([N+](=O)[O-])c1Sc1ncnc2nc[nH]c12,Potency,[5],2.96 µM (active)
same,Potency,[7],14.8 µM (active)
same,Potency,[3],5.26 µM (active)
same,Potency,[4],10.5 µM (active)
Cc1cc(Nc2nc(N[C@@H](C)c3ncc(F)cn3)ncc2Cl)n[nH]1,Potency,[5],inactive
same,Potency,[7],8.33 µM (active)
same,Potency,[3],5.26 µM (active)
same,Potency,[4],3.32 µM (active)
Cc1ccc(N(CC2=NCCN2)c2cccc(O)c2)cc1,Potency,[6],inactive
same,Potency,[3],13.2 µM (active)
same,Potency,[4],26.4 µM (active)
COc1ccc2nc(S(=O)Cc3ncc(C)c(OC)c3C)[nH]c2c1 (stereo not drawn),Potency,[7],inactive
NC(=O)c1ccc(-c2nc(-c3ccc4c(c3)OCCO4)c(-c3ccccn3)[nH]2)cc1,Potency,[7],inactive
same,Potency,[4],inactive
Cc1c(CN2CCN(C(=O)C(C)C)CC2)sc2c(N3CCOCC3)nc(-c3cnc(N)nc3)nc12,Potency,[5],0.059 µM (active)
same,Potency,[6],0.132 µM (active)
same,Potency,[7],0.418 µM (active)
same,Potency,[2],0.0132 µM (active)
same,Potency,[3],0.235 µM (active)
same,Potency,[8],0.209 µM (active)
COc1ccc(-c2ccc3c(N4CCOC[C@H]4C)nc(N4CCOC[C@H]4C)nc3n2)cc1CO,Potency,[3],0.0372 µM (active)
CCN(CC)CCCC(C)Nc1ccnc2cc(Cl)ccc12 (stereo not drawn),Potency,[5],inactive
same,Potency,[7],inactive
same,Potency,[2],inactive
same,Potency,[4],inactive
O=C(Nc1ccc(F)c(C(F)(F)F)c1)Nc1nnc(-c2ccncc2)s1,Potency,[3],2.35 µM (active)
CCC(C)N(C)C(=O)c1cc2ccccc2c(-c2ccccc2Cl)n1 (stereo not drawn),Potency,[6],inactive
same,Potency,[3],inactive
same,Potency,[4],inactive
O=c1ncn2nc(Sc3ccc(F)cc3F)ccc2c1-c1c(Cl)cccc1Cl,Potency,[7],inactive
same,Potency,[2],inactive
same,Potency,[3],4.18 µM (active)
CNC(=O)c1ccc(N2C(=S)N(c3ccc(C#N)c(C(F)(F)F)c3)C(=O)C2(C)C)cc1F,Potency,[5],9.35 µM (active)
same,Potency,[6],inactive
same,Potency,[7],inactive
same,Potency,[4],inactive
COCCNCCCn1c(C(=O)CF)c(-c2ccc(C)cc2)c2c(N)ncnc21,Potency,[2],inactive
same,Potency,[3],16.6 µM (active)
CCc1cc(Nc2nccc(-c3c(-c4ccc(OC)c(C(=O)Nc5c(F)cccc5F)c4)nc4ccccn34)n2)c(OC)cc1N1CCC(N2CCN(S(C)(=O)=O)CC2)CC1,Potency,[7],18.7 µM (active)
same,Potency,[3],2.96 µM (active)
same,Potency,[4],10.5 µM (active)
COc1ccc(CCN2CCN(CCCc3ccccc3)CC2)cc1OC,Potency,[7],inactive
same,Potency,[4],inactive
COCC(=O)NCC=Cc1ccc2ncnc(Nc3ccc(Oc4ccc(C)nc4)c(C)c3)c2c1,Potency,[5],8.33 µM (active)
same,Potency,[7],16.6 µM (active)
same,Potency,[2],16.6 µM (active)
same,Potency,[3],10.5 µM (active)
COc1cc(Nc2ncc3c(n2)-c2ccc(Cl)cc2C(c2c(F)cccc2OC)=NC3)ccc1C(=O)O,Potency,[4],inactive
Cc1cn[nH]c1,Potency,[5],0.526 µM (active)
same,Potency,[4],6.62 µM (active)
O=C(C1CC1)N1CC[C@@H](Cn2c(-c3ccc(-c4ccc5occc5c4)cc3)nc3cnccc32)C1,Potency,[6],inactive
same,Potency,[3],20.9 µM (active)
same,Potency,[4],inactive
C1COC(NC(C2CC2)C2CC2)=N1,Potency,[6],inactive
same,Potency,[3],9.35 µM (active)
same,Potency,[4],inactive
OC[C@H](Cc1ccccc1)Nc1nc(Oc2ccc3c(c2)CCC3)nc2c1ncn2Cc1ccc(-c2ccccc2)cc1,Potency,[2],inactive
Cc1c(C)c2c(c(C)c1O)CCC(C)(COc1ccc(CC3SC(=O)NC3=O)cc1)O2 (stereo not drawn),Potency,[8],inactive
same,Potency,[4],inactive
CC(C=CC1=C(C)CCCC1(C)C)=CC=CC(C)=CC(=O)O,Potency,[5],inactive
same,Potency,[6],5.9 µM (active)
same,Potency,[7],20.9 µM (active) and 4.69 µM (active)
same,Potency,[3],14.8 µM (active) and 5.9 µM (active)
same,Potency,[8],5.9 µM (active) and 1.66 µM (active)
same,Potency,[4],14.8 µM (active) and 11.8 µM (active)
CCOc1ccn(-c2ccc(F)cc2)c(=O)c1C(=O)Nc1ccc(Oc2ccnc(N)c2Cl)c(F)c1,Potency,[7],inactive
same,Potency,[4],13.2 µM (active)
CCOc1ccc(Cc2cc([C@@H]3O[C@H](CO)[C@@H](O)[C@H](O)[C@@H]3O)ccc2Cl)cc1,Potency,[3],inactive
CC(C)OC(=O)C1=CN(C(=O)c2ccc(F)c(F)c2)CC(C)(C)c2c1[nH]c1ccccc21,Potency,[5],inactive
same,Potency,[4],inactive
CC(=O)Oc1ccccc1C(=O)O,Potency,[5],inactive
same,Potency,[4],7.43 µM (active)
C[C@@H]1CN(Cc2ccc(F)cc2)[C@@H](C)CN1C(=O)c1cc2c(C(=O)C(=O)N(C)C)cn(C)c2cc1Cl,Potency,[3],20.9 µM (active)
same,Potency,[4],13.2 µM (active)
Cc1cc([C@@H](C)Nc2ccccc2C(=O)O)c2nc(N3CCOCC3)cc(=O)n2c1,Potency,[7],13.6 µM (active)
same,Potency,[3],13.6 µM (active)
CCOC(=O)N1CCC(=C2c3ccc(Cl)cc3CCc3cccnc32)CC1,Potency,[5],inactive
same,Potency,[7],inactive
same,Potency,[2],inactive
same,Potency,[4],inactive
CN(C)c1ccc(C2Nc3ccc4ccccc4c3C3=C2C(=O)CC(C)(C)C3)cc1Br (stereo not drawn),Potency,[5],4.69 µM (active)
same,Potency,[2],0.0019 µM (active)
same,Potency,[4],5.26 µM (active)
Nc1nccc(-c2ccc3noc(-c4ccc(Cl)cc4)c3c2)n1,Potency,[1],inactive
same,Potency,[4],inactive
O=S(=O)(N=Cc1c(O)ccc2ccccc12)c1cccs1,Potency,[2],inactive
same,Potency,[3],2.64 µM (active)
same,Potency,[4],16.6 µM (active)
COc1ccccc1-c1cccc(-c2c(O)c3cc(C#N)c(Cl)cc3[nH]c2=O)c1,Potency,[7],42.9 µM (active)
same,Potency,[3],inactive
same,Potency,[8],inactive
same,Potency,[4],inactive
